Compound activity deposited in PubChem BioAssay by several laboratories.
CHT allo act = allosteric activators of human choline transporter CHT | actives 0.49% (n = 310,000) | CHT-expressing cells, membrane potential dye, choline EC20; stronger effect = higher value; LV-AA mutant CHT in HEK293 cells | B-score at 10 µM | Q9GZV3;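 active = initial fluorescence not abnormally high and integrated response B-score, plate-corrected, over 3 SD above library mean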
TMEM16A act = activates or potentiates the mouse TMEM16A chloride channel; AID 623877; HEK293 TMEM16A/YFP-H148Q/I152L, iodide quench fluorescence; stronger effect = lower value; Q8BHY3; actives 0.3% (n = 340,000); B-score at 10 µM;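 active = fluorescence-ratio B-score plate-corrected deviation score at least 3 library SD below zero, with starting fluorescence score within 5 deviations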;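 also: channel opened by trigger with iodide after compound preincubation; score built on the fluorescence ratio of max minus min over baseline; more negative score means more quench and so TMEM16A activation or potentiation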
GPR7 antag = antagonists of human GPR7 (neuropeptides B/W receptor 1). AID 1861. inhibition, % at 4.4 µM. P48145. actives 1.1% (n = 290,000). GPR7-expressing cells, fluorescence antagonist assay; in the data active = inhibition above about 16%, passing the limit was not always enough;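 also: cells stimulated with the agonist NPW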
CHT inh = inhibitors of human choline transporter CHT | Q9GZV3 | actives 0.86% (n = 310,000) | CHT-expressing cells, membrane potential dye, choline response; stronger effect = lower value | AID 488975 | B-score at 10 µM;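 active = B-score over 3 SD under the library average, and starting fluorescence ratio not unusually high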;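 also: choline stimulus applied at its EC90 after an EC20 pre-addition; B-score computed on integrated fluorescence ratio after choline addition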
ANO1 block = inhibitors of mouse TMEM16A calcium-activated chloride channel | normalized B-score (activity score, 25-100; higher = stronger inhibition) at 10 µM | actives 1.2% (n = 310,000) | Q8BHY3 | HEK293 TMEM16A/YFP iodide influx fluorescence, ionomycin | AID 588511;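 active = ratio plate-corrected score three or more library SD toward inhibition, starting fluorescence score within five deviations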;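 also: score derived from kinetic fluorescence span divided by baseline fluorescence per well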
Kir21 block = blocks the mouse Kir2.1 inward-rectifier potassium channel | P35561 | HEK293-Kir2.1, FluxOR thallium flux fluorescence; stronger effect = lower value | B-score at 10 µM | actives 0.85% (n = 310,000);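 active = fluorescence ratio B-score at or below minus 3 SD of library scores, with starting-brightness B-score within 2 SD, cut at about -4.2 in these data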;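 also: channel flux triggered by added potassium and thallium sulfate stimulus; B-score of peak minus minimum fluorescence over baseline after thallium stimulus; more negative B-score means stronger Kir2.1 block with less thallium influx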
Target sequence (P35561 whole entry, looked up): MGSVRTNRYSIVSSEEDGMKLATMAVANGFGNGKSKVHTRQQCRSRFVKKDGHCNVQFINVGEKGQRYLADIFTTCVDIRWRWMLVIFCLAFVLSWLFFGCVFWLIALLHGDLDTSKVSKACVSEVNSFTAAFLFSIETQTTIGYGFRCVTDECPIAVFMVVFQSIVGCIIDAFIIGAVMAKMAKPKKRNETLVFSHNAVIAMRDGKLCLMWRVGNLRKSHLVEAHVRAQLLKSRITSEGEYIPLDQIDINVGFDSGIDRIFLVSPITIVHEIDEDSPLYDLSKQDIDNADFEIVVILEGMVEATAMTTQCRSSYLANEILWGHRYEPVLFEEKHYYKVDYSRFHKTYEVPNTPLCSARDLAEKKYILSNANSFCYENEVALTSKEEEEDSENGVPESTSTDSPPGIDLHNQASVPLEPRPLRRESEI
Large screens that a line does not name were inactive. In the library only some 3.7% were active in any assay of this set; here they are far more common.

COC(=O)COc1ccc(S(=O)(=O)NCc2ccco2)cc1	none
O=C(C1CCN(S(=O)(=O)N2CCC3(CC2)OCCO3)CC1)N1CCN(Cc2ccccc2)CC1	GPR7 antag 21
Cc1ccc(NC(=O)c2ccc(C(=O)c3ccccc3)cc2)nc1	none (no result: GPR7 antag)
Cc1cc(/C=N/n2cnnc2)c(C)n1-c1ccc(OCc2ccc(Cl)cc2Cl)cc1	ANO1 block 100
O=C(Nc1ccc2c(c1)OCO2)C1CC(c2ccc(Cl)cc2)=NO1 (stereo not drawn)	ANO1 block 100
Cc1sc2nc(CSc3ccccc3)nc(N3CCN(C)CC3)c2c1C	Kir21 block -4.69
O=S(=O)(NCC1(N2CCOCC2)CCCCC1)c1ccccc1Cl	none (no result: GPR7 antag)
CCOc1ccc2ccccc2c1C(=O)N1CCN(c2ccccc2)CC1	GPR7 antag 20
CN(C(=O)Cn1cccc1C1=NC(c2ccccc2)CO1)c1ccccc1 (stereo not drawn)	Kir21 block -4.7
O=C(c1cc2c(s1)CCCC2)N1CCN(S(=O)(=O)c2ccccc2)CC1	none (no result: GPR7 antag)
O=C(NNc1cc(Cl)cc(Cl)c1)C1CCC1	none
Cc1nn(CC(=O)N2CCc3ccccc3C2)c(C)c1Cl	none
CN(C)CCc1cc2c(c3c1ccc1ccccc13)OCO2	Kir21 block -10.8
COc1cccc(-c2nnn(CC(=O)Nc3ccc(C)cc3C)n2)c1OC	ANO1 block 25
O=C(CSCc1cccc(Cl)c1)Nc1ccccc1-c1ccccc1	Kir21 block -5.71
Cc1cc(C)c(C)c(C(=O)C(=O)c2ccccc2)c1	none (no result: CHT allo act, GPR7 antag, CHT inh, ANO1 block, Kir21 block)
Cc1c(N=Cc2cccs2)c(=O)n(-c2ccccc2)n1C	ANO1 block 100
O=C(COc1ccc2c3c(c(=O)oc2c1)CCCC3)N1CCN(c2ccccc2)CC1	none
Cc1ccc(Sc2ccc(NC(=O)CCN3C(=O)NC4(CCCC4)C3=O)cc2)c(C)c1	TMEM16A act -24 (no result: CHT allo act, GPR7 antag, CHT inh, ANO1 block, Kir21 block)
COc1ccc(/C=C(/C(=O)c2cccs2)N2C=CC=CC2=C(C#N)C#N)cc1	TMEM16A act -5 (no result: CHT allo act, CHT inh, ANO1 block)
Cc1ccc(CN2CCSc3ccc(C(=O)NCCCN4CCN(C)CC4)cc32)cc1	none
O=C(CNC(=O)c1ccc(Br)o1)NCc1ccccc1Cl	none
O=C(NCC1(c2ccccc2)CCCC1)c1ccccc1Br	Kir21 block -5.3
CC(C)(C)c1ccc(C(=O)Nc2sc3c(c2C(=O)O)CCC3)cc1	ANO1 block 100
c1ccc2[nH]c(CN3CCOCC3)nc2c1	none
CCN(CC)CCCN(C(=O)c1ccco1)c1nc(-c2ccc(C)cc2)cs1	none
COC(=O)c1ccc(N2C(=O)CC(N3CCN(c4ccccc4)CC3)C2=O)cc1 (stereo not drawn)	GPR7 antag 19
CCc1nnc(NS(=O)(=O)c2ccc(NC(=S)NC(=O)/C=C/c3ccc(C(C)C)cc3)cc2)s1	ANO1 block 100
Nc1ncc(CCN2CCOCC2)c(-c2ccc(F)cc2)n1	none
O=c1c(O)c(-c2cccs2)oc2ccc(Cl)cc12	GPR7 antag 24
Cc1cc(=O)n2nc(N3CCCC(C(=O)N4CCOCC4)C3)sc2n1 (stereo not drawn)	TMEM16A act -5.5 (no result: Kir21 block)
CSc1ccc(C(=O)C2CCCN(C(=O)c3ccc4c(c3)OCO4)C2)cc1 (stereo not drawn)	none
COc1ccccc1C(c1nnnn1C1CCCC1)N1CCN2CCCC2C1 (stereo not drawn)	TMEM16A act -12
O=C(Cn1nnc2ccccc2c1=O)NCC1CCC(C(=O)O)CC1 (stereo not drawn)	none
Nc1nc2n(n1)C(c1cccc(Cl)c1)CC(c1ccc(F)cc1)N2 (stereo not drawn)	GPR7 antag 19
Cc1cc(OC(C)C(=O)NCCc2c[nH]c3ccccc23)c2c(C)cc(=O)oc2c1 (stereo not drawn)	TMEM16A act -10
Cc1ccc(S(=O)(=O)NCCSc2nnnn2-c2cc(C)ccc2C)cc1	none
COc1ccc(CCNC(=O)CN(C)S(=O)(=O)c2ccc(OC)cc2)cc1	none
COC(=O)C1CN(Cc2ccccc2)C(=O)C1=O (stereo not drawn)	none (no result: CHT allo act, GPR7 antag, CHT inh, ANO1 block, Kir21 block)
O=C(CN1CCCCC1)Nc1cc(Cl)ccc1Oc1ccccc1	ANO1 block 100
O=[N+]([O-])c1ccc(Sc2ccccc2Cl)nc1	none
Cc1cc(Cl)ccc1NC(=O)CSc1n[nH]c(N)n1	none (no result: CHT allo act, GPR7 antag, CHT inh, ANO1 block, Kir21 block)
N#Cc1nc(COc2ccc(F)cc2)oc1N1CCCC1	none
NS(=O)(=O)c1ccc(CCNC(=O)CNCCc2ccccc2)cc1	none
CC(=O)Nc1ccc(S(=O)(=O)N2CCN(CC(=O)N3CCOCC3)CC2)cc1	GPR7 antag 20
CCN(CC1COc2ccccc2O1)S(=O)(=O)c1ccc(C)cc1 (stereo not drawn)	Kir21 block -4.8
CC(=O)Nc1ccc(S(=O)(=O)N2CCN(S(=O)(=O)N3CCCCCC3)CC2)cc1	GPR7 antag 19
COc1cc(OC)cc(C(=O)N[C@H](C(=O)OCC(=O)N2CCc3ccccc32)C(C)C)c1	none
Cc1ccc(S(=O)(=O)NCCSc2nnnn2-c2ccccc2)cc1	Kir21 block -7.1
Cc1ccc(CN2C(=O)NC(Cc3c[nH]c4ccccc34)C2=O)cc1 (stereo not drawn)	Kir21 block -4.3
CCCS(=O)(=O)N1CCN(C2Cc3ccccc3C2)CC1	TMEM16A act -13
CN(C)C(/C=C/Nc1ccc(C#N)cc1)=C(C#N)C#N	none
O=C(CCCCn1cnc2c(=S)nc[nH]c21)Nc1ccc(C(=O)O)c(O)c1	none (no result: CHT allo act, GPR7 antag, CHT inh, ANO1 block, Kir21 block)
O=C(Nc1ccc(N2CCOCC2)c(Cl)c1)c1cc2ccccc2o1	ANO1 block 25
CC1CC(C)(C)N(C(=O)CN2CCN(C)CC2)c2ccccc21 (stereo not drawn)	none
CCCCC(CCC(=O)O)(C(=O)OCC)c1csc(Nc2ccc(OCC)cc2)n1 (stereo not drawn)	none
CN(C)S(=O)(=O)Oc1cccc(C(=O)Nc2ccc(Cl)cc2)c1	ANO1 block 100
CC(C)CC(=O)/C(=C\c1ccc(Cl)cc1Cl)n1cncn1	TMEM16A act -7.12, Kir21 block -8.18 (no result: CHT allo act, CHT inh, ANO1 block)
CCOc1ccc(CCNC(=O)COC(=O)CCC(=O)c2cccs2)cc1OCC	Kir21 block -5.3
